CYP2C9 inhib: blockers of cytochrome P450 2C9 activity – biochemical, luminescence, ADME assay, primary screen; P11712; CYP2C9 Supersomes, luciferin-H conversion; inhibition, % at 5 µM; hit rate 20% among 96,000;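 active means blocking of liver enzyme CYP2C9 beyond about 50% at 5 µM, limit read from the data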
sEH inhibitor: soluble epoxide hydrolase inhibitors, primary screen, biochemical, human sEH; Bifunctional epoxide hydrolase 2 (Homo sapiens), P34913; recombinant human sEH enzymatic activity assay; inhibition, % at 2 µM; hit rate 0.34% among 91,000; AID 707, 2007; in the data active means inhibition above about 80%
Target sequence (P34913 whole entry, looked up): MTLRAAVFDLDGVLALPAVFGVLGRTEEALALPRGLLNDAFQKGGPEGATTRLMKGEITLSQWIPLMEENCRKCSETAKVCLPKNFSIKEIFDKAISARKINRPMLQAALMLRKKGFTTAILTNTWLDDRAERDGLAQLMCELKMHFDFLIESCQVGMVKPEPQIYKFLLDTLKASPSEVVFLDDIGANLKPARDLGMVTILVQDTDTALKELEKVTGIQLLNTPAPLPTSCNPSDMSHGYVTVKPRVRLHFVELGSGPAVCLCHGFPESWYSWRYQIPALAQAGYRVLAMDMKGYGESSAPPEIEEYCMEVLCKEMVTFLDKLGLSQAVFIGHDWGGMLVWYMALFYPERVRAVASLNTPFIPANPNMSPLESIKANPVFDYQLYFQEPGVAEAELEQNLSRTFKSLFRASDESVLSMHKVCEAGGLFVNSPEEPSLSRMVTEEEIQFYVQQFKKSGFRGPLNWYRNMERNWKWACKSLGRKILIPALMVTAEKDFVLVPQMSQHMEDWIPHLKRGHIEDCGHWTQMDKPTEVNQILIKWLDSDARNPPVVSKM
CYP2C9 act: human CYP2C9 activators, primary screen, biochemical, luminescence; Cytochrome P450 2C9 (Homo sapiens), P11712; recombinant CYP2C9, luciferin-H conversion; stronger effect = higher value; factor 1 = untreated enzyme, 0 = blocked; activation factor at 5 µM; hit rate 1.4% among 96,000; AID 1024, 2008;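 active means activation factor of 2 or more for CYP2C9 at a 5 µM dose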;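 further: 0 = sulfaphenazole-blocked wells and 1 = vehicle-only wells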
CYP2C19 act: human CYP2C19 activators, primary screen, biochemical, luminescence. recombinant CYP2C19, luciferin-H EGE luminescence; stronger effect = higher value; 0 = fully inhibited enzyme, 1 = untreated enzyme. activation factor at 5 µM. 96,000 tested, under 10 active;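 active means activation factor of at least 2 at 5 µM in the primary screen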;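 further: 0 = wells with 2.5 mM tranylcypromine and 1 = vehicle-only wells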
CYP2C19 inh: blockers of cytochrome P450 2C19 activity – biochemical, luminescence, ADME assay, primary screen. P33261. CYP2C19 Supersomes, luciferin-H EGE luminescence, 30 min. inhibition, % at 5 µM. hit rate 21% among 96,000;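 active means CYP2C19 inhibition above a set limit at 5 µM in the primary screen, cut at about 50% in these data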;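 further: plate controls were negative control wells for no effect and 2.5 mM tranylcypromine positive control for full effect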
sEH act: soluble epoxide hydrolase activators, primary screen, biochemical, human sEH | purified human sEH enzymatic activity, activator screen | activation, % at 2 µM | hit rate 0.04% among 91,000 | AID 717, 2007; in the data active means activation above about 37%
* = called active by the depositor. A selection: hits, their analogues and other compounds. The true share with any hit is near 27%.

How did CN(CC(=O)N1CCc2ccccc2C1)S(=O)(=O)c1ccc2c(c1)c(=O)n(C)c(=O)n2C do in these assays?
CYP2C9 inhib: 12; CYP2C9 act: 0.9; CYP2C19 act: 1.2; CYP2C19 inh: -17

How did Cc1cccc(C)c1OCC(=O)Nc1cccc(NC(=O)c2ccco2)c1 do in these assays?
sEH inhibitor: -4; sEH act: 7

What do the screens show for `O=C(C1COc2ccccc2O1)N1CCN(c2ccccc2)CC1` (stereo unspecified)?
CYP2C9 inhib: 75*; CYP2C9 act: 0.3; CYP2C19 act: 0.1; CYP2C19 inh: 85*

What do the screens show for `Cc1nc(N2CCOCC2)c(C#N)c2c1COC(C)(C)C2`?
sEH inhibitor: 2; sEH act: 1

How did O=C1c2ccccc2C(=O)N1Cc1ccco1 do in these assays?
CYP2C9 inhib: -4; sEH inhibitor: -2; CYP2C9 act: 1; CYP2C19 act: 0.7; CYP2C19 inh: 34; sEH act: 5

What do the screens show for `Cc1ccc(C)c(S(=O)(=O)Nc2ccccc2C(=O)Nc2cc(C)on2)c1`?
CYP2C9 inhib: 55*; CYP2C9 act: 0.4; CYP2C19 act: 0.9; CYP2C19 inh: 10

How did CC(=O)c1sc(Nc2nc(C)cc(C)n2)nc1C do in these assays?
CYP2C9 inhib: 73*; sEH inhibitor: -11; CYP2C9 act: 0.3; CYP2C19 act: 0.9; CYP2C19 inh: 15; sEH act: 13

How did CCOC(=O)c1sc(NC(=O)CSc2nc3c(cc2C#N)CCCCCC3)c(C#N)c1C do in these assays?
CYP2C9 inhib: 68*; sEH inhibitor: -25; CYP2C9 act: 0.3; CYP2C19 act: 0.8; CYP2C19 inh: 16; sEH act: 25

How did CCOCC(=O)Nc1nnc(SCCOC)s1 do in these assays?
CYP2C9 inhib: 51*; sEH inhibitor: 14; CYP2C9 act: 0.5; CYP2C19 act: 1; CYP2C19 inh: 1; sEH act: -14

What do the screens show for `Cc1ccnc(NC(=O)CN(C)S(=O)(=O)c2cccc3nsnc23)c1`?
CYP2C9 inhib: 77*; sEH inhibitor: -14; CYP2C9 act: 0.2; CYP2C19 act: 0.8; CYP2C19 inh: 21; sEH act: 16

How did COC(/C=C/Nc1ccc(C)c(C)c1)=C(C#N)C#N do in these assays?
CYP2C9 inhib: 9; sEH inhibitor: -15; CYP2C9 act: 0.9; CYP2C19 act: 1; CYP2C19 inh: 0; sEH act: 13

Results for Cc1cccc(N2C(=O)CC(Sc3nc(C)cc(C)n3)C2=O)c1 (stereo unspecified) ?
CYP2C9 inhib: 15; sEH inhibitor: 0; CYP2C9 act: 0.8; CYP2C19 act: 0.6; CYP2C19 inh: 40; sEH act: 3

Results for CC(C)(C)NS(=O)(=O)c1ccc(OCC(=O)NCCC2=CCCCC2)cc1 ?
CYP2C9 inhib: 84*; sEH inhibitor: 23; CYP2C9 act: 0.2; CYP2C19 act: 0.1; CYP2C19 inh: 85*; sEH act: -27

How did CCC1(C)CC(C(CC(=O)O)c2ccc(C)cc2)CCO1 (stereo unspecified) do in these assays?
CYP2C9 inhib: 49; sEH inhibitor: -27; CYP2C9 act: 0.5; CYP2C19 act: 0.7; CYP2C19 inh: 29; sEH act: 20

How did O=[N+]([O-])c1cccnc1N1CCC(c2cc(-c3ccc(Cl)cc3Cl)n[nH]2)CC1 do in these assays?
CYP2C9 inhib: 85*; sEH inhibitor: -8; CYP2C9 act: 0.1; CYP2C19 act: 0.6; CYP2C19 inh: 37; sEH act: 8

What do the screens show for `Cc1ccc(C)c(NC(=O)CCC(=O)NNC(=O)c2cccc([N+](=O)[O-])c2)c1`?
CYP2C9 inhib: 4; sEH inhibitor: 3; CYP2C9 act: 1; CYP2C19 act: 1.2; CYP2C19 inh: -16; sEH act: -2

Results for CCC(=O)c1c[nH]c(C(=O)NCCc2ccccn2)c1 ?
CYP2C9 inhib: -29; sEH inhibitor: -1; CYP2C9 act: 1.3; CYP2C19 act: 1.2; CYP2C19 inh: -19; sEH act: 0
